Measurements reported in PubChem BioAssay.
The source made the active and inactive calls.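 The calls were made as follows: active = at least 20% inhibition of 6-phosphogluconate dehydrogenase activity; inactive = the rest.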

molecular target: 6-phosphogluconate dehydrogenase, decarboxylating (Homo sapiens) (UniProt P52209); assay: inhibition of human phosphogluconate dehydrogenase – biochemical, recombinant enzyme, NADPH absorbance, primary screen (AID 1159550); settings: recombinant 6PGD, NADPH absorbance 341 nm; at 10 µM; hits give high values
Sequence (P52209 whole entry, looked up): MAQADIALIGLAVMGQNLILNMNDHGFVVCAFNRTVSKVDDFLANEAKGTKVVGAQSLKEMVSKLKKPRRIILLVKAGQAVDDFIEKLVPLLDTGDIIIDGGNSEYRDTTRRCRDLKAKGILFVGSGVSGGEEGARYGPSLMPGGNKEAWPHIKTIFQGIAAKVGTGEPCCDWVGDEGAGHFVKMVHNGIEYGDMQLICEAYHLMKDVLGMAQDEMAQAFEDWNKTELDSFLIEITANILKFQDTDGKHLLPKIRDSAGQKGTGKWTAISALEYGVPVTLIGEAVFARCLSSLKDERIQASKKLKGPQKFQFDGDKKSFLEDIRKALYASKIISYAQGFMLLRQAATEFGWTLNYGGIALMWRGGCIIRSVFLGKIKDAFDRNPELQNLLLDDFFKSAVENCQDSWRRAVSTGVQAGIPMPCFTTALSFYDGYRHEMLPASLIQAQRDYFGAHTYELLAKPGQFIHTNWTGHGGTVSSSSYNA

Structure (SMILES) | inhibition
CCOCN(C(=O)CCl)c1c(C)cccc1CC | 4.9% (inactive)
CCC1C2CC3C4N(C)c5ccccc5C45CC(C2C5O)N3C1O (stereo not given) | 6.73% (inactive)
CC(=O)O[C@@H]1[C@H]2CC[C@H]3[C@@](C)(O)[C@@H]4C[C@H](O)C(C)(C)[C@@]4(O)[C@H](O)C[C@@]13C[C@@]2(C)O | 8.37% (inactive)
CC(C)=CCC[C@]1(C)C=Cc2c(O)c3c(c(CC=C(C)C)c2O1)O[C@]12C(=C[C@@H]4C[C@H]1C(C)(C)O[C@@]2(C/C=C(/C)C(N)=O)C4=O)C3=O | -5.75% (inactive)
CC(C)N(C(=O)CCl)c1ccccc1 | -9.5% (inactive)
